Calls of active or inactive are those of the source. How the source made its calls: active means hit-call score of the fitted dose curve at least 0.9, where 1 is the maximum; inactive means score below 0.9.
What follows are compounds tested on solute carrier (SLCO1B1), SLCO1B1 (gene 10599) (assay: LTEA_HepaRG_SLCO1B1: Life Technologies and Expression Analysis (LTEA) Assay for solute carrier (SLCO1B1) using HepaRG (AID 2283530)). Settings: mRNA level, 48 h; actives raise or lower the signal.
Description: LTEA_HepaRG is a cell based, multiplexed-readout assay that uses HepaRG, a human liver cell line, with measurements taken at 48 hours after chemical dosing on a 96-well plate.LTEA_HepaRG_SLCO1B1 is one of 102 assay component(s) measured in the LTEA HepaRG cell culture assay. It is a marker of NR mediated transport.Data from the assay component LTEA_HepaRG_SLCO1B1 was analyzed into 1 endpoint. This assay endpoint, LTEA_HepaRG_SLCO1B1, was analyzed with bidirectional fitting relative to DMSO as the negative control and baseline of activity. Using a type of inducible reporter, measures of mRNA induction for gain or loss-of-signal activity can be used to understand regulation of transcription factor activity. To generalize the intended target to other relatable targets, this assay endpoint is annotated to the transporter intended target family, where the subfamily is organic anion transporter.
A total of 1060 chemcials from the ToxCast library were tested in eight-point concentration-response experiments. Cell culture and cytotoxicity assays were conducted at Thermo Fisher Scientific's Custom Services facility (Madison, WI). A single lot of human HepaRG cells (Thermo Fisher Scientific, Frederick, MD) was used for the cell culture experiments. 96-well format collagen type I coated plates of human HepaRG cells were prepared using established methods. Briefly, cryopreserved HepaRG cells were thawed, plated at a density of approximately 100,000 cells/well in HepaRG Thaw, Plate, and General Purpose media (HPRG770, Thermo Fisher Scientific), and incubated for 48 hours. 0.5% DMSO was selected as vehicle control to balance the requisite need of DMSO in HepaRG cultures to maintain differentiation (for example, baseline metabolism, proportions of hepatocytes vs. cholangiocytes), while enabling further hepatic receptor pathway activation (for example, PXR and CAR) in response to chemical exposure. 48 hours after plating, the culture medium was replaced with HepaRG Serum-Free Incudtion Media. Cells were exposed to each test chemical in duplicate and maintained in CO2 incubators for another 48 hours. Chemical plates were thawed to room temperature and 200x concentrations of treatment groups were prepared. 8-point conentration-reponse curves were made with the highest exposure at 100 uM, followed by half-log dilutions, all in 0.5% DMSO. Each test plate contained variouse controls, induction positive controls (1mM phenobarbital), cytotoxicity positive controls ([…] aflatoxin B1), vehicle controls (0.5% DMSO), and total lysis controls (0.5% DMSO). Cell morphology images were taken using an Essen IncuCyte FLR automated microscope, with six 96-well plates imaged in about 24 minutes. Images were captured and exported and JPEG files. Spent culture media was transfered to black-well plates for the LDH assay, and remaining media was sorted at -80 C for later use. Cells were treated with RLT buffer and frozen until shipped for gene expression analysis. Total RNA was isolated from the cell suspension in 75 uL of Buffer RLT (Qiagen, Germantown, MD 20874) by Quintiles/Expression Analysis (Durham, NC) using a custom isolation procedure. Total RNA from each plate well was transferred to a preamplification plate. Fluidigm's 96.96 Dynamic ArrayTM (Fluidigm, Amsterdam, the Netherlands) technology was used for gene expression analyses by quantitative reverse transcription polymerase chain reaction (qRT-PCR, performed by Quintiles/Expression Analysis, Durham, NC)89. Standard TaqManTM Assays (Applied Biosystems/ThermoFisher Scientific, Foster City, CA) were used to assess the expression of 93 genes selected based on their selectivity and sensitivity to important hepatic receptors known to be modulated by environmental chemicals; importance in human hepatocyte functionality; and hepatotoxicity. […]
`CNC(=O)Oc1cccc2c1OC(C)(C)C2` was tested, and the outcome was “inactive”. In the case of `CCCCCCCCCCCCCN1CC(C)OC(C)C1` (stereo not given), the outcome is reported as “inactive”. `CN(C)C(=O)Nc1ccc(Cl)cc1` was tested, and the outcome was “inactive”. In the case of `Cc1ccc(N=C=O)cc1N=C=O`, the outcome is reported as “inactive”. With `CCCCC(CC)COC(=O)c1ccc(C(=O)OCC(CC)CCCC)c(C(=O)OCC(CC)CCCC)c1` (stereo not given) the outcome was “inactive”. In the case of `CC(C)COC(=O)c1ccccc1C(=O)OCC(C)C`, the outcome is reported as “inactive”. With `COP(=S)(OC)SCN1C(=O)c2ccccc2C1=O` the outcome was “inactive”. With `N#CC(Br)Br` the outcome was “inactive”. With `CC(C)N(Cc1ccccc1)C(=O)C(C)(C)C` the outcome was “inactive”. With `CCNS(=O)(=O)C(F)(F)C(F)(F)C(F)(F)C(F)(F)C(F)(F)C(F)(F)C(F)(F)C(F)(F)F` the AC50 was 48.2 µM (active). `Clc1ccc(Cl)c(Cl)c1` was tested, and the outcome was “inactive”. In the case of `CC(C)(C)OOC(=O)c1ccccc1`, the outcome is reported as “inactive”. `CC(C)(O)c1cnn2c(-c3ccc(F)c(-c4c(F)cccc4C#N)c3)cnc2n1` was tested, and the outcome was “inactive”. In the case of `Cc1cccc(N)c1N`, the AC50 is reported as 50 µM (active). `CN(C)c1ccccc1` was tested, and the outcome was “inactive”. For `Nc1ccc(Cc2ccc(N)cc2)cc1`, the outcome was “inactive”. In the case of `CCOc1cccc(C2(N3CCN(c4ccccc4)CC3)CCC(C)CC2)c1` (stereo not given), the outcome is reported as “inactive”. For `ClCCOCCCl`, the outcome was “inactive”. With `C=CCc1ccc2c(c1)OCO2` the outcome was “inactive”. In the case of `OCCOCCO`, the outcome is reported as “inactive”. `Cc1ccc([N+](=O)[O-])cc1` was tested, and the outcome was “inactive”. `OCCCBr` was tested, and the outcome was “inactive”. With `CC(O)CCO` (stereo not given) the outcome was “inactive”. For `CCN(CC)N=O`, the outcome was “inactive”. For `CN(C)c1ccc(C(=O)c2ccc(N(C)C)cc2)cc1`, the outcome was “inactive”. With `Nc1ccc(N=Nc2ccccc2)cc1` the AC50 was 11.4 µM (active). In the case of `CCCCCCCCn1sccc1=O`, the AC50 is reported as 84.1 µM (active). With `CCCCOC(=O)c1ccccc1C(=O)OCc1ccccc1` the outcome was “inactive”. For `CO[C@@H]1[C@H](OC(=O)NC(=O)CCl)CC[C@]2(CO2)[C@H]1[C@@]1(C)O[C@@H]1CC=C(C)C`, the outcome was “inactive”. For `O=C(Nc1ccccc1)c1ccccc1I`, the outcome was “inactive”. `[Cl-].[Cl-].[Hg+2]` was tested, and the outcome was “inactive”. `O=P(OCCCl)(OCCCl)OCCCl` was tested, and the outcome was “inactive”. For `CCN(CC)CCO`, the outcome was “inactive”. `O=C(Oc1ccc(Br)cc1)N1CCN2CCC1CC2` was tested, and the outcome was “inactive”. In the case of `c1ccc2c(c1)-c1cccc3cccc-2c13`, the outcome is reported as “inactive”. In the case of `ClC1=C(Cl)[C@]2(Cl)[C@H]3[C@H]([C@@H]4C=C[C@H]3C4)[C@@]1(Cl)C2(Cl)Cl`, the outcome is reported as “inactive”. For `[As]#[In]`, the outcome was “inactive”. In the case of `ClC1=C(Cl)C2(Cl)C3C(Cl)C=CC3C1(Cl)C2(Cl)Cl` (stereo not given), the outcome is reported as “inactive”. `CC(C)(OOC(C)(C)c1ccccc1)c1ccccc1` was tested, and the outcome was “inactive”. `Clc1ccccc1Cl` was tested, and the outcome was “inactive”.
